According to PubChem BioAssay:

Assay: small-molecule microarray binders of probe aDKK1, primary screen, biochemical, biotinylated probe, 635/667 nm fluorescence (AID 1099);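 note: score merges 667nm spot fluorescence with signal to noise across triplicate slides; reference of the scale not given here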
Conditions: higher = more signal

Structure (SMILES)	composite z-score
[N-]=[N+]=Nc1ccccc1C[C@]1(C(=O)O)N=C(c2ccc(OCCCO)cc2)O[C@H]1c1ccccc1	0.336
CN1C(=O)[C@@]2(Cc3ccccc3)N=C(c3ccc(OCCCO)cc3)O[C@H]2c2ccccc21	0.428
NC(=O)[C@@H]1[C@H]2C(=O)O[C@H](c3ccccc3)[C@H](c3ccccc3)N2[C@H](c2ccc(OCCO)cc2)[C@@]12C(=O)Nc1ccc(C#CCCO)cc12	0.585
Cc1ccc(S[C@]2(C(=O)NC(C)C)CC(=O)N(Cc3ccccc3Cl)[C@@H]2c2ccc(CO)cc2)cc1	0.17
CC(C)=CCCC(C)=CC(O)C1C=CC2C(=O)N(c3ccccc3)C(=O)C2N1Nc1ccccc1F (stereo not given)	0.0643
COc1cc2c(cc1OC)CN(C(=O)[C@@H]1[C@H]3C(=O)O[C@H](c4ccccc4)[C@H](c4ccccc4)N3[C@H](c3ccc(O)cc3)[C@@]13C(=O)Nc1ccc(C#CCCO)cc13)CC2	-0.0984
COc1cc(NN2C(C(O)C3CCCCC3)C=CC3C(=O)N(C)C(=O)C32)cc(OC)c1OC (stereo not given)	1.05
CC(C)C(CO)N1C(=O)[C@@H]2[C@H]3C(=O)OCC=C[C@H]3OC23C=CCN(C(C)(C)C)C(=O)[C@@H]13 (stereo not given in full)	-0.293
COC(=O)[C@@]1(Cc2ccc(OC)cc2)[C@H]2c3cc(C(=O)N4CCCC4)n(Cc4ccc(S(C)(=O)=O)cc4)c3C[C@H]2CN1C(=O)c1ccccc1	0.807
CCCNC(=O)[C@@]1(Sc2ccc(C)cc2)CC(=O)N(C2CCCCC2)[C@@H]1c1ccc(CO)cc1I	0.548
CO[C@H]1O[C@H](CO)[C@@H](OC(=O)Nc2ccc(C#N)cc2)[C@@H]2OC(=O)[C@H](Cc3cccc(Br)c3)C/C=C/C[C@@H](Cc3cccc(Br)c3)C(=O)O[C@@H]12	0.617
COCCOC(=O)N1C(=O)[C@@]2(c3cc(C#CC4(O)CCCCCC4)ccc31)[C@H](C(=O)N1CCN(c3ncccn3)CC1)[C@H]1C(=O)O[C@H](c3ccccc3)[C@H](c3ccccc3)N1[C@@H]2c1ccccc1OCCO	-0.0139
CCCC=C(CCC)[C@@H](NC(=O)CCc1ccccc1)c1ccc(C(F)(F)F)cc1	0.256
CC(C)[C@H]1NC(=O)[C@@]23C(=O)N[C@@H](Cc4ccccc4)C2[C@H](C)[C@@]2(C)O[C@H]2C3/C=C/CCC/C=C/CNC(=O)[C@H](Cc2ccccc2)NC1=O (stereo not given in full)	-0.339
CCCCNC(=O)c1ccc(C#C[Si](C(C)C)(C(C)C)C(C)C)c(OC(C)=O)c1	-0.0188
C=C(/C(=C/C[C@H](OC(=O)c1ccncc1)c1ccccc1OCCO)c1cnc2ccccc2c1)C(C)C	-0.117
COc1cc(NN2C(C(O)c3cc(OC)c(OC)c(OC)c3)C=CC3C(=O)N(c4ccccc4)C(=O)C32)cc(OC)c1OC (stereo not given)	0.981
COC(=O)[C@@]1(Cc2ccccc2)[C@H]2c3cc(C(=O)N4CCCC4)n(CCSCCO)c3C[C@H]2CN1C(=O)c1ccccc1	1.25

Structure (SMILES)	composite z-score
COCCOC(=O)N1C(=O)[C@@]2(c3cc(C#Cc4ccc(OC)cc4)ccc31)[C@H](c1ccc(OCCO)cc1)N1[C@H](c3ccccc3)[C@H](c3ccccc3)OC(=O)[C@H]1[C@@H]2C(=O)Nc1nc2ccccc2s1	0.636
COCCOC(=O)N1C(=O)[C@@]2(c3cc(C#CCC(C(=O)OC)C(=O)OC)ccc31)[C@H](c1ccc(O)cc1)N1[C@H](c3ccccc3)[C@H](c3ccccc3)OC(=O)[C@H]1[C@@H]2C(=O)NC[C@H](O)c1ccccc1	0.362
CCCCCCCCCCC(O)C1C=CC2C(=O)N(c3ccccc3)C(=O)C2N1Nc1ccccc1F (stereo not given)	0.0158
COc1ccc(C(O)C2C=CC3C(=O)N(c4ccccc4)C(=O)C3N2Nc2ccc(C(C)C)cc2)c2ccccc12 (stereo not given)	0.661
O=C1C2C=CC(C(O)c3cc(C(F)(F)F)cc(C(F)(F)F)c3)N(Nc3ccccc3F)C2C(=O)N1c1ccccc1 (stereo not given)	1.09
C=C(CCCC)C(=O)CC[C@@H](OC(=O)c1cccnc1)c1ccc(OCCO)cc1	-0.191
C=C(/C(=C/C[C@@H](OC(=O)c1ccncc1)c1cccc(OCCO)c1)c1cnc2ccccc2c1)C(C)C	0.0215
CC(C)CNC(=O)[C@@]1(c2ccc([N+](=O)[O-])cc2)CC(=O)N(C2CCCCC2)[C@@H]1c1ccc(CO)cc1	0.368
C[C@]1(C(=O)O)c2ccccc2C(=O)N(Cc2ccc(OC(F)(F)F)cc2)[C@H]1c1ccc(CO)cc1	0.702
C=C(COC)C(=O)CC[C@H](OC(=O)c1cccnc1)c1ccc(CO)o1	-0.424
COCCOC(=O)N1C(=O)[C@@]2(c3cc(C#CCC(C(=O)OC)C(=O)OC)ccc31)[C@H](C(=O)NC[C@H](O)c1ccccc1)[C@H]1C(=O)O[C@H](c3ccccc3)[C@H](c3ccccc3)N1[C@@H]2c1ccc(O)cc1	-0.0319
Cc1cccc([C@H]2C[C@H]3C(Br)=C[C@@H]2C(=O)[C@]32CO2)c1	-0.423
C=CCC(OC(C)=O)[C@@H]1[C@@H](N(Cc2ccc(-c3cccc(C(F)(F)F)c3)o2)C(=O)c2cccc3ccccc23)c2cc(OCCCO)ccc2N1C(=O)Cc1ccc(OC)cc1 (stereo not given in full)	-0.291
CC(C)C[C@@H]1NC(=O)[C@@]23C(=O)N[C@@H](Cc4ccccc4)C2[C@H](C)[C@@]2(C)O[C@H]2C3/C=C/C/C=C\CNC(=O)[C@@H](C)NC1=O (stereo not given in full)	-0.416
CCOC(=O)C1=CCN(S(=O)(=O)c2ccc(C)cc2)C1c1ccccc1 (stereo not given)	0.129
COCCOC(=O)N1C(=O)[C@@]2(c3ccccc31)[C@H](c1ccccc1OCCO)N1[C@H](c3ccccc3)[C@H](c3ccccc3)OC(=O)[C@H]1[C@@H]2C(N)=O	0.701
C=C(COC)C(=O)CC[C@@H](OC(=O)c1cccnc1)c1ccccc1OCCO	0.403
